Test [1] deals with DNA repair nuclease/redox regulator APEX1 (Homo sapiens) (UniProt P27695). Kind of test: qHTS Validation Assay for Inhibitors of the Human Apurinic/apyrimidinic Endonuclease 1 (APE1) (AID 1705;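 also: TAMRA fluorescence gain over two minutes as APE1 cuts a quenched THF abasic duplex; % is scaled to controls: 0 for no effect and ±100 for the full control effect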). Summed up: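 qHTS, 1536-well. APE1 + cpd 15 min RT → 50 nM TAMRA/BHQ-2 THF-abasic dsDNA substrate → kinetic fluorescence, 3 reads/60 s; delta(read3−read1) = reaction progress. No-enzyme buffer = negative control.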
For orientation: qHTS replaces the single test concentration by a dilution series.

A short description of test [2]: Counterscreen for APE1 Inhibitors: Fluorescent Dye Displacement Validation Assay (AID 1707).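 Also: plate controls were ThO with dsDNA and no compound for no effect and ThO without dsDNA for full effect.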 Summed up:
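Thiazole Orange (250 nM) bound to 50 nM TAMRA-labelled dsDNA with tetrahydrofuran abasic site; displacement by DNA-binding compounds lowers fluorescence. Buffer 50 mM Tris-HCl pH 7.5, 50 mM NaCl, 2 mM MgCl2, 0.01% Tween-20; endpoint read at 480/540 nm.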
A general note: The purpose of a counterscreen is to sort out artefacts and off-target activity.

The nature of test [3]: qHTS for differential inhibitors of proliferation of Plasmodium falciparum line 7G8 (AID 1815).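 Also: parasite growth measured after three days of incubation.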 Also: potency is read from the fitted curve at half-maximal effect.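 As to activity change, negative = inhibition: plate controls were vehicle wells for no effect and reference inhibitor wells for full effect.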
A short description of test [4]: qHTS for differential inhibitors of proliferation of Plasmodium falciparum line GB4 (AID 1816).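 Also: parasite growth measured after 72 h incubation.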 Also: potency is read from the fitted curve at half-maximal effect.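 As to activity change, negative = inhibition: 0% = vehicle DMSO and -100% = reference inhibitor.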 The following applies: Potency: Plasmodium falciparum GB4 proliferation inhibition.
Test [5] in a line: qHTS for differential inhibitors of proliferation of Plasmodium falciparum line W2 (AID 1883).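 Also: parasites grown with compound for 72 h before lysis and staining.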 Also: potency is read from the fitted curve at half-maximal effect.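 As to activity change, negative = inhibition: 0% = vehicle wells and -100% = control inhibitor wells.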 The following applies: Potency: Plasmodium falciparum W2 proliferation inhibition.
Test [6] in a line: qHTS for differential inhibitors of proliferation of Plasmodium falciparum line HB3 (AID 1886).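 Also: parasites grown with compound for 72 h before SYBR Green readout.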 Also: potency is read from the fitted curve at half-maximal effect.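 As to activity change, negative = inhibition: plate controls were vehicle for no effect and reference inhibitor for full effect.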 The following applies: Potency: Plasmodium falciparum HB3 proliferation inhibition.
The target of test [7] is Ferritin light chain (Equus caballus) (UniProt P02791). Kind of test: qHTS Validation Assay for Identification of Novel General Anesthetics (AID 2323). Also: % is scaled to controls: 0 for no effect and ±100 for the full control effect. Summed up:
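Fluorescence at 535 nm (excitation 380 nm) reported loss of 1-AMA binding to horse-spleen apoferritin (10 uM) in PBS with 50% saturated 1-aminoanthracene, after 10 min room-temperature incubation with compound; values from Hill fits of normalized response.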

In test [8] the target is ATP-dependent DNA helicase Q1 (Homo sapiens) (UniProt P46063). Kind of test: qHTS Validation Assay for Inhibitors of RecQ-Like Dna Helicase 1 (RECQ1) (AID 2353).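 Also: plate controls were DMSO vehicle for no effect and enzyme-free control for full effect.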 A digest of the protocol: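 50 nM RECQ1T1 preincubated 15 min with compound in Tris pH 8.0 buffer with MgCl2, DTT, Tween-20 and 2.5 ug/ml poly(dI-dC); started with 200 nM TAMRA/BHQ-2 forked duplex and 2 mM ATP. Unwinding read as fluorescence (525/598 nm), two reads 2 h apart.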
Chain of ATP-dependent DNA helicase Q1 (Homo sapiens) (P46063 whole entry, looked up): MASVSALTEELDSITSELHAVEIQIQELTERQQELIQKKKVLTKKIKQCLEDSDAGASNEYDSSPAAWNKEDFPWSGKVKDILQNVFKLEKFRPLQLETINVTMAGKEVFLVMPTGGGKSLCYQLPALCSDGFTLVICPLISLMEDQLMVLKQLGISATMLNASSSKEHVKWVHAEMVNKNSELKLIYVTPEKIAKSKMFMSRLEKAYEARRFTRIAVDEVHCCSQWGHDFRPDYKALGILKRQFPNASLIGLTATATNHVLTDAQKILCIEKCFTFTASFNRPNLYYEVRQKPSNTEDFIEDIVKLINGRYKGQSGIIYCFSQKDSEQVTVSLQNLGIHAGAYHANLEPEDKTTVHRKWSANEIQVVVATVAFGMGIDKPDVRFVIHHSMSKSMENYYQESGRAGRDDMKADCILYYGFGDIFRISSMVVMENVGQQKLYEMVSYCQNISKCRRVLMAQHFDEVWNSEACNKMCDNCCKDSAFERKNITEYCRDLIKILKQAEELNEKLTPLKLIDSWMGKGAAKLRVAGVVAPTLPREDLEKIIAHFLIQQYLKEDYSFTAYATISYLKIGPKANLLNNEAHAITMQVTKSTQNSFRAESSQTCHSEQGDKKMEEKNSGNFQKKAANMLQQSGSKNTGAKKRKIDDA

Test [9] concerns the target M-phase phosphoprotein 8 (Homo sapiens) (UniProt Q99549). Kind of test: qHTS Validation Assay for Inhibitors for MPP8 Chromodomain Interactions with Methylated Histone Tails (AID 488949).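 Also: 50 nM MPP8 with 50 nM peptide preformed then compounds added for 30 min; AlphaScreen signal from MPP8 chromodomain bound to biotinylated H3K9me3 peptide; top concentration of the series differs between compounds; % is scaled to controls: 0 for no effect and ±100 for the full control effect; nearly all actives have a fitted effect of over 55% in size.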 A digest of the protocol:
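50 nM MPP8 + 50 nM b-H3K9me3 peptide, PBS pH 7.4/0.01% Tween-20, 30 min RT; + cpd 30 min RT; + AlphaScreen donor/Ni-chelate acceptor beads 10 ug/mL final, 30 min dark; luminescence read.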

Test [10] deals with Transient receptor potential cation channel subfamily V member 1 (Homo sapiens) (UniProt Q8NER1). Kind of test: HTS Assay for Compounds that Act as Enhancers of the Vanilloid Receptor 1 (AID 488979). Also: 0% is about no effect. A digest of the protocol: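 TRPV1 cells loaded with Fluo-8 calcium dye; compound added and Ca2+ signal (ex 480/em 520 nm) followed 3 min, then capsaicin at EC20 added and read 2 more min to detect enhancement.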
Chain of Transient receptor potential cation channel subfamily V member 1 (Homo sapiens) (Q8NER1 whole entry, looked up): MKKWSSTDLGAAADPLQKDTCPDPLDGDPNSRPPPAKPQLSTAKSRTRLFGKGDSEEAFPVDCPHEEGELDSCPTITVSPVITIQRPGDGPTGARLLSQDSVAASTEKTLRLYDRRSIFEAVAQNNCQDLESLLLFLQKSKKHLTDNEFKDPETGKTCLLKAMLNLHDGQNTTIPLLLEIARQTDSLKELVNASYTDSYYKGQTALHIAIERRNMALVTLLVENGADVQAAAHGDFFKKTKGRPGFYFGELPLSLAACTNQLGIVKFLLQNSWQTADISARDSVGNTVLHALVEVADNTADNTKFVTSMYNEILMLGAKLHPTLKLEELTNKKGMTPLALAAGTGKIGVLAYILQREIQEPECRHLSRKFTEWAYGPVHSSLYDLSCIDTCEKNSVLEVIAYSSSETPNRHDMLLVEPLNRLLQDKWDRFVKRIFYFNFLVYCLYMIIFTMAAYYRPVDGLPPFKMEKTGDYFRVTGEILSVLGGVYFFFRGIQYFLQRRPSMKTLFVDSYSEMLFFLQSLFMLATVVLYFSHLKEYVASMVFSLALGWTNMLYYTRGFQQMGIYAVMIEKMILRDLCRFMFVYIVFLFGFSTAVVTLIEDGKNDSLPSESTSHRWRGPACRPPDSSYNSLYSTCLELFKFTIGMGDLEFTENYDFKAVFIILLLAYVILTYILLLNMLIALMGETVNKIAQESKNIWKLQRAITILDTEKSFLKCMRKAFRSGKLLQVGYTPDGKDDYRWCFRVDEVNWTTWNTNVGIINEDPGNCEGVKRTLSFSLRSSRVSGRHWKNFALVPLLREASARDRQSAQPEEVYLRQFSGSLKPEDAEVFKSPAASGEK

In test [11] the target is Thyrotropin receptor (Homo sapiens) (UniProt P16473). Kind of test: qHTS Assay for Antagonists of the Thyroid Stimulating Hormone Receptor (AID 488980). Also: 0% is about no effect. Summed up:
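Readout is cAMP by HTRF competition between cellular cAMP and cAMP-d2 for a cryptate-labelled antibody. Antagonism was assessed in TSHR-transfected HEK293 cells stimulated with 4 nM TSH (EC80, final) in the presence of RO 20-1724.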

Test [12] concerns the target Thyrotropin-releasing hormone receptor (Homo sapiens) (UniProt P34981). Kind of test: qHTS for Small Molecule Agonists and Allosteric Enhancers of Human TRH Receptor: Validation Screen for Agonists (AID 493127;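 active = calcium activation more than 3 SD above the typical response in the agonist read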;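 also: intracellular calcium rise by fluo-8 fluorescence before TRH EC20 addition; 0% is about no effect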). The following applies: TRH receptor agonist cell assay; at 2 µM; stronger effect = higher value. A digest of the protocol: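 TRHR-expressing cells were plated overnight in serum-containing medium, then loaded with fluo-8 calcium dye at room temperature for 30 min–1.5 h. After a 10 s baseline, compound was pin-transferred and calcium fluorescence (ex 480/em 530) read kinetically for agonist response.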

Test [13] deals with Galactokinase (Homo sapiens) (UniProt P51570). Kind of test: qHTS Validation Assay for Inhibitors of Human Galactokinase (GALK) (AID 493189). Also: 0% is about no effect. A digest of the protocol:
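5 nM GALK / 100 uM galactose / 35 uM ATP, 20 mM HEPES pH8.0, 5 mM MgCl2, 60 mM NaCl, 1 mM DTT, 0.01% BSA (final). RT 1 h; Kinase-Glo Plus luminescence.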

Test [14] in a line: Validation screen for small molecules that induce DNA re-replication in SW480 colon adenocarcinoma cells (AID 504364). Also: 0% is about no effect. Summed up: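 SW480 cells seeded at 250 per well were exposed to compound or DMSO for 48 hr at 37 C, 5% CO2, then stained with Hoechst for 40 min. DNA content per nucleus was imaged (405 nm ex, 500-530 nm em).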
The nature of test [15]: NFAT Signaling Pathway (AID 444; active = well fitted curve in either direction with a large enough effect, not every such curve was filed as active;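 also: carbachol stimulus at about its EC50 of 1 µM final; % is scaled to controls: 0 for no effect and ±100 for the full control effect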). The following applies: Jurkat NFAT-bla M1, carbachol, beta-lactamase ratio, 5 h. Summed up:
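Jurkat cells with NFAT-driven β-lactamase reporter and co-expressed M1 receptor, stimulated with carbachol (final 1 uM, ~EC50), compound titration, 5 h at 37 °C. CCF4 loaded 1 h at RT; 460/530 nm ratio gave %activity and AC50.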

Test [16] can be described thus: qHTS Assay for Identification of Small Molecule Agonists for Thrombopoietin (TPO) Signaling Pathway (AID 917). Also: % is scaled to controls: 0 for no effect and ±100 for the full control effect. A digest of the protocol: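 Luminescence from a Glycoprotein IIb promoter–driven luciferase reporter served as read-out in murine Ba/F3 cells carrying the human TPO receptor. Cells, deprived of IL-3 overnight, received compounds with 26 pM TPO and were incubated 24 hrs at 37 C.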

For test [17], the target named is Muscarinic acetylcholine receptor M1 (Rattus norvegicus) (UniProt P08482). Kind of test: qHTS Assay for Antagonists of Acetylcholine Muscarinic M1 Receptor: Kinetic Measurement of Intracellular Calcium Response (AID 943).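 Also: Fluo-4 calcium signal as peak divided by basal fluorescence over 4 min; nearly all actives have a fitted effect of over 75% in size.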 Summed up:
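CHO cells stably expressing rat M1 were loaded with no-wash Fluo-4 dye for 1 h at 37C, pre-incubated 10 min with compound, then challenged with EC80 carbachol (100 nM final); kinetic calcium read 4 min, peak/basal ratio.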

For test [18] the target is unchanged. Kind of test: qHTS Assay for Antagonists of Acetylcholine Muscarinic M1 Receptor: Measurement of IP-One Response (AID 944). Also: nearly all actives have a fitted effect of over 75% in size. A digest of the protocol: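 CHO cells expressing rat M1 receptor, recovered overnight, were pre-incubated 10 min with compound, then stimulated 30 min with carbachol at EC80 (200 nM) in LiCl-containing buffer, pH 7.4. IP1 accumulation was read by HTRF (620/665 nm).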

The target of test [19] is Alpha-galactosidase (Coffea arabica) (UniProt Q42656). Kind of test: Counterscreen for Glucocerebrosidase Inhibitors: qHTS Assay for Coffee Bean alpha-Galactosidase at pH 4.5 (AID 957).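 Also: plate controls were enzyme alone for no effect and no enzyme for full effect.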 A digest of the protocol:
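Green coffee bean enzyme (2 nM final) was incubated with compounds (0.7 nM to 77 uM) and 4-methylumbelliferyl alpha-D-galactopyranoside (80 uM final) in 50 mM citric acid, 0.005% Tween-20, pH 4.5, 20 min at room temperature; AC50 from Hill fits.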

Test [20] has as its target Cytochrome P450 2C19 (Homo sapiens) (UniProt P33261). Kind of test: qHTS Assay for Inhibitors and Substrates of Cytochrome P450 2C19 (AID 899). Also: nearly all actives have a fitted effect of over 60% in size. Also: potency is read from the fitted curve at half-maximal effect. Summed up:
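Signal comes from luciferase acting on luciferin released by CYP2C19-mediated hydroxylation of Luciferin-H EGE, 10uM (KM). Assay mix: 5nM enzyme, 50mM KPO4; 60 min at 37C with NADPH regeneration. Data normalized against 57uM ketoconazole.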

The structures appear in SMILES notation. Unmarked numbers belong to inactive results. Records with an inconclusive call do not appear. Calls of active or inactive are those of the source. Unless noted, calls follow the shape of the dose curve; as a rule, active = well fitted curve in the direction sought with a large enough effect; inconclusive = small, poorly fitted or top-dose-only effect, or another doubt; inactive = no such curve, though single readings can be large; an effect the other way counts as inactive or inconclusive.

Chain of M-phase phosphoprotein 8 (Homo sapiens) (Q99549 whole entry, looked up): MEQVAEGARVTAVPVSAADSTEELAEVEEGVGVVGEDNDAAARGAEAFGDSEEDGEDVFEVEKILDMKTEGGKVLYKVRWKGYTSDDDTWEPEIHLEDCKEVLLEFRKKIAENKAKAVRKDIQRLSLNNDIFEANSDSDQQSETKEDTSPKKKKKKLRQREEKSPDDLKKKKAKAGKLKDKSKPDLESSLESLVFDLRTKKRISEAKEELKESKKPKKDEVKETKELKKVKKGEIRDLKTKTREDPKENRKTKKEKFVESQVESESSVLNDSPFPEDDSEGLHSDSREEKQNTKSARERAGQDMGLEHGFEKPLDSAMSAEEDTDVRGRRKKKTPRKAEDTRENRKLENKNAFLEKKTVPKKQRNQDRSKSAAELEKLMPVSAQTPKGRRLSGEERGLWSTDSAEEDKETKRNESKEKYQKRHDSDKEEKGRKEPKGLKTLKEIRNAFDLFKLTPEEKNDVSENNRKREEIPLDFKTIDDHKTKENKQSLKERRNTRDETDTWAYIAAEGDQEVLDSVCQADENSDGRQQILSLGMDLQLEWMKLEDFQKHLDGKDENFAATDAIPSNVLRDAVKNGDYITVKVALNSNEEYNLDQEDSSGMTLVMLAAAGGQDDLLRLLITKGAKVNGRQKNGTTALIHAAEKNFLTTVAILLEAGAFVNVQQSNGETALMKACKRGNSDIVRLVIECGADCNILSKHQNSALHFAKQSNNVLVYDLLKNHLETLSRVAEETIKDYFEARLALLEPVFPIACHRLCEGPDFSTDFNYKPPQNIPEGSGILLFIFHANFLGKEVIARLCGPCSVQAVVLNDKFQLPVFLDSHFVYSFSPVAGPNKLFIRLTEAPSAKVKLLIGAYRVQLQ
Chain of Thyrotropin-releasing hormone receptor (Homo sapiens) (P34981 whole entry, looked up): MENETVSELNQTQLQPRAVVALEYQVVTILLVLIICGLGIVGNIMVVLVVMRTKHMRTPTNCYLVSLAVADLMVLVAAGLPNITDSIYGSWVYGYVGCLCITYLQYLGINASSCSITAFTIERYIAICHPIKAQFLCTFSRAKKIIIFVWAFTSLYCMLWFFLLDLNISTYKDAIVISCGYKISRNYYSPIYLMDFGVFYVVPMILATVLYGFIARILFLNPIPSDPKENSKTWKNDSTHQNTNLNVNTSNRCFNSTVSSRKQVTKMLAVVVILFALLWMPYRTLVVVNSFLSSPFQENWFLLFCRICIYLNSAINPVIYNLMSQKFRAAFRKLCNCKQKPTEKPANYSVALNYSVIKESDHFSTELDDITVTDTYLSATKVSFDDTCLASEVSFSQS
Chain of Cytochrome P450 2C19 (Homo sapiens) (P33261 whole entry, looked up): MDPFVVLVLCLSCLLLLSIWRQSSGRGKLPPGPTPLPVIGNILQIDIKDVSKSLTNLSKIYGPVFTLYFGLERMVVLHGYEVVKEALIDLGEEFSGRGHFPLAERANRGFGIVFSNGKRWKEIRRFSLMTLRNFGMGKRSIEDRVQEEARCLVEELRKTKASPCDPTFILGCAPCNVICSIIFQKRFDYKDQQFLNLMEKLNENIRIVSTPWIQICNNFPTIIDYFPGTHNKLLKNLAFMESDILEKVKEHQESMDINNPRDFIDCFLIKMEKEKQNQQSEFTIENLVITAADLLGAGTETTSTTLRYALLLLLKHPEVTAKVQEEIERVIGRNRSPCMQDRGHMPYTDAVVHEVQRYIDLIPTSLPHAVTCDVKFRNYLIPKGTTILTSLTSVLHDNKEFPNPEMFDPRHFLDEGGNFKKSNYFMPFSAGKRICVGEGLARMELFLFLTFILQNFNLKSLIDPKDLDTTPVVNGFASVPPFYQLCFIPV
Chain of Galactokinase (Homo sapiens) (P51570 whole entry, looked up): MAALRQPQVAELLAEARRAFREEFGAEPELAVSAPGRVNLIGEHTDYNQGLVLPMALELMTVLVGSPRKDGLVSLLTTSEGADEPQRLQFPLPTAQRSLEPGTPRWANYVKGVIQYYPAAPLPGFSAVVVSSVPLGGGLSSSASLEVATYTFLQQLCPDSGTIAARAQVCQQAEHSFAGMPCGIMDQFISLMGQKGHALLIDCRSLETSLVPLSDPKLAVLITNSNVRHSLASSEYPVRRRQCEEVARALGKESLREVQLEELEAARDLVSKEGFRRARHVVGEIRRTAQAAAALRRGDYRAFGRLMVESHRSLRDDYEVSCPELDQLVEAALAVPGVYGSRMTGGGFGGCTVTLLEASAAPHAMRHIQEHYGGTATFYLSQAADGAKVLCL
Chain of Ferritin light chain (Equus caballus) (P02791 2-175 limits assumed): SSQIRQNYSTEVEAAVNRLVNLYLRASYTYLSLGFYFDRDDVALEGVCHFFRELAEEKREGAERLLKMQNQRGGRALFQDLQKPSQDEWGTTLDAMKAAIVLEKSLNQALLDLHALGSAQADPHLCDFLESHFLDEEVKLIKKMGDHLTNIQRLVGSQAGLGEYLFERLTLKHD
Chain of Thyrotropin receptor (Homo sapiens) (P16473 whole entry, looked up): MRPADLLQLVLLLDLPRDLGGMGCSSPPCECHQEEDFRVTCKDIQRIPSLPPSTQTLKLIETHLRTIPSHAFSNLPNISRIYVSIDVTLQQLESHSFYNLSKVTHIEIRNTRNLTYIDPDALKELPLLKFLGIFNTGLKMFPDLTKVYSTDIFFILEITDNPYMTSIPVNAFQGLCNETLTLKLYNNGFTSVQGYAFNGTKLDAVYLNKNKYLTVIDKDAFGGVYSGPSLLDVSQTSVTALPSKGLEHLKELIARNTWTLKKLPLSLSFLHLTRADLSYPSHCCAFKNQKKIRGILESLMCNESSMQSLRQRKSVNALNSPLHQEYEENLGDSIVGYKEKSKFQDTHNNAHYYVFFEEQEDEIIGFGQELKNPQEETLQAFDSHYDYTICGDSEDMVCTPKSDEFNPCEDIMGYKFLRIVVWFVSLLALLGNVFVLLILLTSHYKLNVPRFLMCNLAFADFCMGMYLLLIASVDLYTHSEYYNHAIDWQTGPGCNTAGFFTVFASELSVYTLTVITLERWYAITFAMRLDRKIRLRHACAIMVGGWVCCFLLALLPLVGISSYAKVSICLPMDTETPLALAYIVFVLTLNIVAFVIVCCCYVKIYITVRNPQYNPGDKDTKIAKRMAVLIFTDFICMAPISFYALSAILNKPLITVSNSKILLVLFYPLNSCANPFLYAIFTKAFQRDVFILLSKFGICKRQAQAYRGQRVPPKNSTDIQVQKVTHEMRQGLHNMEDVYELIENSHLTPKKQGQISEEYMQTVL
Chain of Muscarinic acetylcholine receptor M1 (Rattus norvegicus) (P08482 whole entry, looked up): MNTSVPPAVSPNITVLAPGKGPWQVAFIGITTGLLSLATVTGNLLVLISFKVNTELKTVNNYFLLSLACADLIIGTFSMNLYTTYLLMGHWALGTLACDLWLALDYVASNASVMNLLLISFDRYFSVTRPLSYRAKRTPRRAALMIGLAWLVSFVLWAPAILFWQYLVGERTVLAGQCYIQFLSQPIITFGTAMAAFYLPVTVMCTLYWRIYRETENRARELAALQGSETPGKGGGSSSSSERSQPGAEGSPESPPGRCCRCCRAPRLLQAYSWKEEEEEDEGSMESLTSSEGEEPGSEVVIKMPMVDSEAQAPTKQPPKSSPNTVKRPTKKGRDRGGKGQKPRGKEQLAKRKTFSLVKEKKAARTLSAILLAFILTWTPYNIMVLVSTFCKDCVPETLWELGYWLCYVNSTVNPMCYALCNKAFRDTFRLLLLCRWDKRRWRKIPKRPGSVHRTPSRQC

As to `CC(O)C(C)OC(=O)[C@@H]1C[C@@H]2c3cccc4c3c(cn4C(C)C)C[C@H]2N(C)C1` (some centres undefined), the Potency entry in test [1], in test [2], in [8], in test [9] and in [14] was “inactive” throughout. Also, the Potency in test [3] is 11.2 µM (active); in test [4], 12.6 µM (active); in [5], 7.94 µM (active); in test [6], 14.1 µM (active). Also, the result in test [7], in test [10], in [11] and in test [13] was inactive. The activation in test [12] is 4%.
On to `N[C@@H](CCP(=O)(O)O)C(=O)O`, for which the activity change, negative = inhibition in test [15] (at 7.69 µM (top of the series)) was 3.73%.
`N[C@@H](Cn1cc(I)c(=O)[nH]c1=O)C(=O)O`: the result in test [16], in [19], in [7], in [10], in test [11] and in test [13] was inactive. The Potency entry in test [17], in [18], in test [1], in [2], in test [3] and in test [4] was “inactive” in each case. The Potency result in test [5], in [6], in test [8], in [9] and in [14] was “inactive” in each case. Also, the activation in test [12] is 0.375%.
In the case of `Cc1o[nH]c(=O)c1C[C@H](N)C(=O)O`, the activity change, negative = inhibition in test [15] (at 38 µM (top of the series)) was -2.02%. Besides, the Potency in test [20] was 2.51 µM (active). Also, the result in [16] and in [19] was inactive. In addition, the Potency entry in test [18] was “inactive”.
Consider `CC(C)(C)c1o[nH]c(=O)c1C[C@H](N)C(=O)O`, for which, in test [15] (at 38 µM (top of the series)), the activity change, negative = inhibition was -2.55%. Besides, the call in [16] and in [19] was inactive. Besides, the Potency result in test [17] and in [18] was “inactive” each time.
For `CP(=O)(O)CCCN`, the Potency entry in test [17], in test [1], in [2], in test [8], in test [9] and in [14] was “inactive” each time. Moreover, the compound was classed as inactive in [19], in test [7], in [10], in test [11] and in test [13]. Moreover, the Potency in test [5] is 2.82 µM (active). Besides, the activation in test [12] is 1.06%.
As for `N[C@H](CCP(=O)(O)O)C(=O)O`, the activity change, negative = inhibition in test [15] (at 38 µM (top of the series)) is 13.5%. Also, the call in [16] and in test [19] was inactive. The Potency result in test [17] and in test [18] was “inactive” in each case.
Take `N#CC(C#N)=Cc1ccc([N+](=O)[O-])c(O)c1`: the call in test [16], in test [19], in [7], in test [10], in test [11] and in test [13] was inactive. Besides, the Potency entry in [17], in [18], in [1], in [2], in test [3] and in test [4] was “inactive” throughout. The Potency entry in test [5], in [6], in [8], in test [9] and in [14] was “inactive” each time. Besides, the activation in test [12] was -0.188%.
Consider `CN1C(=O)CCS(=O)(=O)[C@H]1c1ccc(Cl)cc1`, for which the Potency entry in test [20], in test [17] and in [18] was “inactive” each time. Moreover, in test [16], the call was inactive.
On to `C=CCN1CC[C@@]23c4c5ccc(O)c4O[C@H]2/C(=N\N=C2/CC[C@@]4(O)[C@H]6Cc7ccc(O)c8c7[C@@]4(CCN6CC=C)[C@@H]2O8)CC[C@]3(O)[C@@H]1C5`, for which the Potency entry in test [18] is “inactive”. The outcome in [19] was inactive.
As to `c1ccc2c(c1)OC[C@@H](C1=NCCN1)O2`, the Potency in [20] was 7.94 µM (active). Besides, the Potency entry in [17] and in [18] was “inactive” each time. Besides, the result in test [19] was inactive.
